Calls of active or inactive are those of the source. Unless noted, no rule for the calls is given here.

Results on 13 molecules are retold here after PubChem BioAssay.

Test [1] in a line: resazurin metabolic signal in HepG2 cells – cell-based, resazurin fluorescence, 24 h, PK04 Diversity Set, profiling panel (AID 1172). Also: test concentration not given here. The note with it: HepG2 viability, higher = more signal.
Test [2] can be described thus: budding yeast growth changes without added modifier – OD600, strain BY4716, 24 h, basal condition, primary screen (AID 1173). As to conditions: S. cerevisiae BY4716 growth, OD600, 24 h; higher = more signal, called active from +8 up or from −8 down.
Test [3] is described as follows: viability profiling in MM1S myeloma cells – cell-based, resazurin fluorescence, basal, 24 h, PK04 Diversity Set, profiling panel (AID 1174).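 Also: MM1S multiple myeloma cell line; test concentration not given here.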 As to conditions: higher = more signal, called active from +8 up or from −8 down. For orientation: Resazurin is reduced to fluorescent resorufin, in cell work by metabolically active cells.
The target of test [4] is Dihydroorotate dehydrogenase (quinone), mitochondrial (Plasmodium falciparum (isolate 3D7)) (UniProt Q08210). Briefly: inhibition of P. falciparum DHODH – biochemical, C-terminal His tag, absorbance 600 nm, primary screen (AID 1175).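 Also: recombinant parasite enzyme with a five histidine tag at its C terminus; test concentration not given here.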 The note with it: PfDHODH enzyme, DCIP absorbance 600 nm; higher = more signal, called active from +8 up or from −8 down.
The nature of test [5]: inhibition of PAO1 biofilm formation – strain PAO1, LB-PBS medium, absorbance 600 nm, primary screen (AID 1176). Also: test concentration not given here. The note with it: P. aeruginosa PAO1 growth/biofilm, A600, 12 h; higher = more signal.
Test [6] can be described thus: growth modulation of vineyard yeast isolate – strain RM11-1a, OD600, basal, 24 h, primary screen (AID 1177).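 Also: cultures grown under basal conditions with no added stressor; test concentration not given here.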 As to conditions: S. cerevisiae RM11-1a growth, OD600, 24 h; higher = more signal, called active from +8 up or from −8 down.
Test [7] in a line: growth of efflux-deficient E. coli DRC39 – strain DRC39, OD650, 24 h, E. coli filamentation inducers, primary screen (AID 1178).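 Also: growth measured as culture turbidity by optical density at 650 nm; test concentration not given here.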 As to conditions: E. coli DRC39 acrAB, higher = more signal, called active from +8 up or from −8 down.
Test [8] is described as follows: growth of efflux-deficient E. coli DRC39 – strain DRC39, OD650, 48 h, E. coli filamentation inducers, primary screen (AID 1179).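 Also: screen aims at cell division blockers that make cells filament.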 As to conditions: E. coli DRC39 delta-acrAB growth, higher = more signal, called active from +8 up or from −8 down.
The nature of test [9]: viability profiling in RPMI8226 myeloma cells – cell-based, resazurin fluorescence, basal, 24 h, PK04 Diversity Set, profiling panel (AID 1180).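 Also: RPMI8826 multiple myeloma cell line at 5000 cells per well; test concentration not given here.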 The note with it: higher = more signal.
For test [10], the target named is E3 ubiquitin-protein ligase XIAP (Homo sapiens) (UniProt P98170). The test can be described thus: small molecules binding XIAP protein – biophysical, small-molecule microarray, fluorescence 635 nm, primary screen (AID 1181).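 Also: score merges 667 nm emission and signal to noise over triplicate slides.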 The note with it: higher = more signal.
E3 ubiquitin-protein ligase XIAP (Homo sapiens), sequence (P98170 whole entry, looked up): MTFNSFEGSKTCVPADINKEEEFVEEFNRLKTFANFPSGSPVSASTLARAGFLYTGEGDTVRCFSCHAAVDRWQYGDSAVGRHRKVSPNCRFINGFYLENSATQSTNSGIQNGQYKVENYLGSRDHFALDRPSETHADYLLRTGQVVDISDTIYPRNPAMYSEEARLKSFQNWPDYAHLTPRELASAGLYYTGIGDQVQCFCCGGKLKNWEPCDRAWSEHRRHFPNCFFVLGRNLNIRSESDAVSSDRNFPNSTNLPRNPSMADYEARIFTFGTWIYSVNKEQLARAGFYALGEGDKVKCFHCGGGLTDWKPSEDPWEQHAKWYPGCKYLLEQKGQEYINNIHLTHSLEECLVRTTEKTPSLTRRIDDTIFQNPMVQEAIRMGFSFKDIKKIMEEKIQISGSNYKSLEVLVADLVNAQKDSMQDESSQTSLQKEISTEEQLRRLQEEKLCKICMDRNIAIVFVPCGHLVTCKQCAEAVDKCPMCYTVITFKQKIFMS

Dihydroorotate dehydrogenase (quinone), mitochondrial (Plasmodium falciparum (isolate 3D7)), sequence (Q08210 whole entry, looked up): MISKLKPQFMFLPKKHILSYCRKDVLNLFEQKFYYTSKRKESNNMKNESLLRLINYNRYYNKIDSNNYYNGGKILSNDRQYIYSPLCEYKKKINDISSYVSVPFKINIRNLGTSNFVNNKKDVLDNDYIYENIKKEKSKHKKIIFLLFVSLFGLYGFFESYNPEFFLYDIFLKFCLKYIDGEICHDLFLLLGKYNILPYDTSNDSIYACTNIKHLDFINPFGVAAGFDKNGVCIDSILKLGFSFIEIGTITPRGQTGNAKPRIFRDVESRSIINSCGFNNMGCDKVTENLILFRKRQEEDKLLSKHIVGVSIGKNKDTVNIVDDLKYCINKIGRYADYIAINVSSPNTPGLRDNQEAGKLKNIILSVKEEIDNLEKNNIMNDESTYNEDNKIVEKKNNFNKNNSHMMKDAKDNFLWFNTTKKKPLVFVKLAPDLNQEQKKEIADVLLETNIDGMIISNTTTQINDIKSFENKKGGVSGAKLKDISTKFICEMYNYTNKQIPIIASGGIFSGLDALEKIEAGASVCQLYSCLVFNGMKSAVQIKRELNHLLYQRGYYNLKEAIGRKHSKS

With `CCCC[C@@H]1C[C@H]1[C@@H](NC(=O)c1ccccc1)c1ccc(Cl)cc1`, the z-score in test [1] is 1.18; in [2], 0.127 (inactive); in test [3], 0.696 (inactive); in test [5], 0.495 (inactive); in [6] it was -0.359 (inactive); in test [7] it was -1.11 (inactive). In addition, the z-score in test [8] was -0.324 (inactive); in test [9], 1.51. The figures for the composite z-score in [4] and in test [10] were -0.402 (inactive) and 0.0049, respectively.

For `O=C1c2ccccc2[C@](Cc2ccccc2I)(C(=O)NCc2ccccc2)[C@H](c2ccc(CO)cc2)N1C1CCCCC1`, the z-score was -0.176 in [1]; -0.453 (inactive) in [2]; 0.485 (inactive) in test [3]; 0.214 (inactive) in test [5]; -0.871 (inactive) in test [6]; 0.852 (inactive) in [7]. The z-score in test [8] is -0.14 (inactive); in test [9] it was 0.489. Besides, the values for the composite z-score in test [4] and in test [10] were -0.567 (inactive) and 0.182, respectively.

As to `COc1cc(OC)c(C(O)C2C=CC3C(=O)N(c4ccccc4)C(=O)C3N2Nc2ccc(C#N)cc2)cc1Br` (stereo not given), the z-score in test [1] is -0.99; in test [2], -6.31 (inactive); in test [3], -0.408 (inactive); in test [5], 0.984 (inactive); in test [6], -0.759 (inactive); in [7] it was -0.628 (inactive). For the same molecule, the values for the z-score in [8] and in test [9] were -0.0118 (inactive) and -0.758, respectively. The composite z-score in test [4] is 1.49 (inactive); in [10], -0.0181.

As to `CC(C)(C)OC(=O)CC[C@@]1(C(=O)O)N=C(c2ccc(OCCCO)cc2)O[C@@H]1c1ccccc1`, the z-score in [1] was 0.0648; in test [2] it was 0.313 (inactive); in test [3] it was 0.0375 (inactive); in [5], -0.043 (inactive); in test [6] it was 1.4 (inactive); in [7], 0.0847 (inactive). The results for the z-score in test [8] and in test [9] were -0.202 (inactive) and 0.56, respectively. Moreover, the composite z-score in [4] was 0.904 (inactive); in test [10], -0.0918.

Take `COc1ccccc1CN1C(=O)c2ccccc2[C@](Cc2ccccc2I)(C(=O)NC(C)C)[C@@H]1c1ccc(CO)cc1`: the z-score in test [1] is 0.985; in [2] it was -0.601 (inactive); in [3] it was -0.577 (inactive); in test [5], -0.379 (inactive); in [6] it was 0.862 (inactive); in test [7], 1.05 (inactive). The z-score in [8] was 1.01 (inactive); in [9], -0.305. The composite z-score in [4] was -2.47 (inactive); in test [10], -0.253.

Take `O=C1C[C@]2(c3ccc([N+](=O)[O-])cc3)C(=O)N(Cc3ccccc3)c3cc(CO)ccc3[C@H]2N1CC12CC3CC(CC(C3)C1)C2`: the z-score was -0.566 in test [1]; -0.0685 (inactive) in test [2]; -0.434 (inactive) in test [3]; 0.848 (inactive) in [5]; -0.268 (inactive) in test [6]; -0.22 (inactive) in [7]. Also, the results for the z-score in [8] and in test [9] were 0.0276 (inactive) and -0.717, respectively. For the same molecule, the composite z-score in test [4] is -3.36 (inactive); in test [10], -0.133.

On to `NCCCCCCNC(=O)[C@@H]1C[C@@H]2C(=O)N3CCC[C@H]3C(=O)N2[C@@H]1c1ccc(O)cc1`, for which the z-score in test [1] was -0.0529; in test [2], -0.547 (inactive); in test [3], -0.233 (inactive); in test [5] it was -0.282 (inactive); in test [6] it was -0.407 (inactive); in test [7] it was -0.188 (inactive). Besides, the z-score was -0.196 (inactive) in test [8] and -0.134 in test [9]. Also, the composite z-score was -1.18 (inactive) in [4] and -0.209 in test [10].

In the case of `CCOC(=O)[C@@H]1[C@@H]2C(=O)N(CC)C(=O)[C@@H]2C[C@@H]1Sc1ccccc1`, the z-score in test [1] was 0.0632; in test [2] it was -0.325 (inactive); in [3], -0.33 (inactive); in [5], 0.257 (inactive); in test [6] it was 0.866 (inactive); in [7], -0.638 (inactive). Besides, the z-score in [8] is -0.894 (inactive); in test [9], -0.458. The composite z-score is 0.917 (inactive) in [4] and -0.127 in test [10].

As to `[N-]=[N+]=Nc1ccccc1[C@@H]1OC(c2ccc(OCCCO)cc2)=N[C@]1(CCS(=O)(=O)c1ccccc1)C(=O)NCCN1CCOCC1`, the z-score in test [1] is -0.376; in [2], -1.32 (inactive); in [3], -0.195 (inactive); in [5], 0.236 (inactive); in test [6] it was -0.309 (inactive); in test [7] it was 0.833 (inactive). Also, the z-score in test [8] is -0.278 (inactive); in test [9], -0.659. For the same molecule, the composite z-score in [4] is 0.313 (inactive); in [10], -0.34.

On to `C=CCOC(=O)[C@H]1[C@@H]2C(=O)O[C@@H](c3ccccc3)[C@@H](c3ccccc3)N2[C@@H](c2ccc(OCCOC(=O)[C@H]3C[C@H]4C(=O)N[C@@H](Cc5ccccc5)C(=O)N4[C@H]3c3cccc(OCCO)c3)cc2)[C@]12C(=O)Nc1ccc(I)cc12`, for which the z-score in test [1] is 0.169; in test [2], 1.42 (inactive); in [3] it was -0.446 (inactive); in test [5] it was 2.17 (inactive); in test [6], 1.04 (inactive); in test [7] it was -0.0281 (inactive). Moreover, the values for the z-score in test [8] and in test [9] were 0.0436 (inactive) and 0.0282, respectively. The composite z-score in [4] was 0.64 (inactive); in test [10] it was -0.105.

Consider `COc1ccc([Si](C)(C)[C@@H]2[C@@H](CCO)O[C@]3(C(=O)N(Cc4cccc(N5C(=O)c6cccc7cccc5c67)c4)c4ccccc43)[C@H]2C)cc1`, for which the z-score in test [1] is -1.83; in test [2] it was 1.34 (inactive); in test [3], -2.77 (inactive); in test [5] it was 1.53 (inactive); in test [6], 5.01 (inactive); in [7], 1.55 (inactive). Also, the z-score was 0.97 (inactive) in test [8] and -3.49 in test [9]. Also, the composite z-score in test [4] was 0.518 (inactive); in test [10], -0.0351.

With `O=C1OCC=C[C@H]2OC34C=CCN(c5ccc(Cl)cc5)C(=O)[C@H]3N(CCCCCO)C(=O)[C@@H]4[C@@H]12` (stereo not given in full), the z-score in [1] was -0.46; in test [2] it was -1.1 (inactive); in test [3], -0.338 (inactive); in test [5] it was -0.0963 (inactive); in test [6], 0.119 (inactive); in [7], 0.602 (inactive). For the same molecule, the z-score was 0.182 (inactive) in test [8] and 0.0508 in [9]. Also, the composite z-score was 0.193 (inactive) in test [4] and 0.287 in test [10].

Consider `COCCOC(=O)N1C(=O)[C@@]2(c3cc(C#CC4=CCCCC4)ccc31)[C@H](C(=O)N1CCN(c3ncccn3)CC1)[C@H]1C(=O)O[C@H](c3ccccc3)[C@H](c3ccccc3)N1[C@@H]2c1ccc(O)cc1`, for which the z-score was -0.173 in [1]; 1.14 (inactive) in test [2]; -1.81 (inactive) in test [3]; 1.16 (inactive) in test [5]; 1.69 (inactive) in test [6]; -0.766 (inactive) in test [7]. For the same molecule, the z-score in [8] was -0.0604 (inactive); in test [9], -0.765. Also, the composite z-score in test [4] was 0.332 (inactive); in test [10] it was 0.0589.
